Several values for one entry are separate records, joined by “and”; a condition that tells them apart may be missing. Equal entries are not always repeated. This is part of a sample that, as a whole, favours compounds with a hit. Of some 83,000 tested, about 20% had one in any assay.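 The test compound was applied at a single concentration to cells in 96-well plates for 48 hours, and percent growth was recorded.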 Unmarked numbers belong to inactive results. Activity calls are given as the source filed them. Rule for the calls: active = growth percent below 10; inactive = the rest.

This is an account of results in PubChem BioAssay (NCI).

For this assay, the system named is MDA-MB-468 breast. Description: NCI-60 one-dose screen, 48 h (100 = growth as untreated, 0 = no growth, -100 = all killed). The note with it: 10 µM unless noted.
With `COc1ccc(/C=C\c2cc(OC)c(OC)c(OC)c2)cc1NS(=O)(=O)c1ccc(Cl)cc1`, the growth is 42.2%. Next, `O=C(O)c1nn(Cc2ccc(Cl)cc2)c2ccccc12`: 105%; `S=P(Nc1ccccc1)(Nc1ccccc1)c1ccccc1`: 127%; `COC(=O)CC[C@H](Cc1ccccc1)NC(=O)c1csc([C@@H](C[C@H](C(C)C)N(C)C(=O)[C@@H](NC(=O)[C@H]2CCCCN2C)C(C)C)OC(C)=O)n1`: 66.9%. Then `O=C(O)C1C(C(=O)O)C2(Cl)C(Cl)=C(Cl)C1(Cl)C2(Cl)Cl.[Hg]` (stereo not given), with 58.4%.

Turning to `Fc1ccc2c(c1)c(-c1nc(-c3c[nH]c4ncccc34)cs1)cn2CCCCN1CCCCC1`, the growth is -56.6% (active). Then `CCOc1ccc(/C=C/[N+](=O)[O-])cc1`, with 35.4%; and `c1ccc(Nc2nc(-c3ccccc3)c[se]2)cc1`, with 49.8%. Next, `COP(=S)(OC)Oc1ccc(SC)c(C)c1`: 108%; `O=C(CCl)Nc1ccc(Cl)cc1`: 18.6%; `COc1ccc(C(C#N)C(C)=O)cc1` (stereo not given): 106%.

With `O=Cc1cn(Cc2ccc(Cl)cc2)c2ccccc12`, the growth is -45% (active). Next, `O=C1C(=O)c2ccccc2-c2ccccc21`: -85.6% (active); `Cc1cc(C(C)(C)C)ccc1O`: 99.3%; `C#Cc1ccc2c(c1)C(c1ccccc1)=NCC(=O)N2C`: 20.8%. Next, `COc1ccc2c(c1)c(-c1nc(-c3cn(C)c4ncccc34)cs1)cn2CCCCN1CCOCC1`: 35%. Then `N#CC(C#N)=Cc1cccc(F)c1`, with 109%; and `O=[N+]([O-])c1cc(Br)c(O)c(Br)c1`, with 99.4%. `N#CC1C(C#N)C2CCC1C1C2N1c1ccccc1` (stereo not given): the growth was 102%. On to `CCC1([N+](=O)[O-])COP(=O)(NCc2cccnc2)OC1` (stereo not given), for which the growth was 104%. Next, `Oc1c(I)cc(I)cc1I`: 102%. For the molecule `CCOC(=O)N[C@H]1CCc2c(Br)c(OC)c(OC)c(OC)c2-c2ccc(SC)c(=O)cc21`, the growth is -14.7% (active). Next, `Cc1ccc2c(C(C[N+](=O)[O-])c3cccs3)c(-c3ccccc3)[nH]c2c1` (stereo not given): -5.47% (active); `CC(=O)OC1CCC2(C)C(CCC3C2CC(=O)C2(C)C3CC(Sc3ccc(N(CCCl)CCCl)cc3)C2C(C)=O)C1` (stereo not given): 86.6%. For the molecule `O=C1NC(=O)C(=Cc2ccccc2)C(=O)N1`, the growth was 96.4% and 115%.

Consider `COC(=O)C1=CCCN(C)C1`, for which the growth is 105% and 92.8%. In the case of `Oc1c(Cl)cc(Cl)c2ccccc12.[Cu+2]`, the growth is 101%. Then `O=C(Nc1ccc(Br)cc1)c1cc(Br)cc(Br)c1O`, with -23.3% (active); and `CCC(C)(C)O`, with 104%. Next, `CN(Cc1cccnc1)N=O`: 103%. Then `Clc1ccc(CSC(Cn2ccnc2)c2ccc(Cl)cc2Cl)cc1` (stereo not given), with -2.39% (active); and `COC(=O)C1CC2c3ccccc3C1c1ccccc12` (stereo not given), with 93.1%. Consider `O=[As]c1ccc(C(=O)c2ccc(Oc3ccccc3)cc2)cc1` (stereo not given), for which the growth was -85.6% (active).

`CCNc1nc(Cl)nc(NCC)n1`: the growth is 106%. Next, `CC1[C@H](C)OC(=O)CC(O)CC(O)CC(O)CCC(O)C(O)C[C@]2(O)CC(O)C(C(=O)O)C(CC(OC3O[C@H](C)[C@@H](O)[C@H](N)[C@@H]3O)/C=C/C=C/C=C/C=C/CC/C=C/C=C/[C@H](C)[C@H]1O)O2` (stereo not given in full): 108%. Next, `CC(C)(C)[Si](C)(C)OC1[C@@H](O[Si](C)(C)C(C)(C)C)[C@@H](CNC(=O)NC(=O)CF)O[C@H]1n1cnc2c(NC(=O)Nc3ccccc3)ncnc21` (stereo not given in full): 90.5%; `CC(=O)O[C@H](C[C@H](C(C)C)N(C)C(=O)[C@@H](NC(=O)[C@H]1CCCCN1C)C(C)C)c1cccc(C(=O)N[C@@H](Cc2ccccc2)C[C@H](C)C(=O)O)n1`: 20.9%; `CC[C@H](C)[C@H](NC(=O)NC(C)(C)C)C(=O)N(C)[C@H](C[C@@H](OC(C)=O)c1nc(C(=O)N[C@@H](Cc2ccccc2)C[C@H](C)C(=O)OC)cs1)C(C)C`: 15.4%. Then `CCCCOCCOP(=O)(OCCOCCCC)OCCOCCCC`, with 91.5%. Consider `CCOC(=O)[C@@H](C)C[C@H](Cc1ccccc1)NC(=O)c1csc([C@@H](C[C@H](C(C)C)N(C)C(=O)[C@@H](NC(=O)[C@H]2C[C@H](O)CCN2C)C(C)C)OC(C)=O)n1`, for which the growth is 21.8%.
